Screening data as filed in PubChem BioAssay.
Shown are actives, neighbours in structure and some others; about 4.1% of the full set was active somewhere.
hgDAF12 agonist: H. glycines DAF-12 receptor agonists, primary screen, cell-based, luminescence, HEK293, GAL4 fusion, UAS-luciferase | activation, % at 6.8 µM | AID 687014, 2013 | hit rate 1.8% among 370,000 | Nuclear hormone receptor DAF-12 (Heterodera glycines), GAL4 fusion | HEK293 GAL4-hgDAF12 UAS-luciferase reporter, agonist luminescence; normalized to butyrate control;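 active = activation above a cutoff set at the mean of all screened compounds plus 3 SD, cut at about 10% in these data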;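 also: 0% = DMSO wells and 100% = sodium butyrate wells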
DAX1 inh-1: DAX1 (NR0B1) inhibitors on StAR promoter, primary screen, cell-based, luminescence, SF-1 (NR5A1), full-length DAX-1; HEK293T StAR-luciferase reporter, SF-1/DAX-1 repression relief; inhibition, % at 6.8 µM; hit rate 1.1% among 370,000; AID 652010, 2013;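 active = inhibition above the mean over all tested compounds plus 3 SD, cut at about 3.6% in these data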;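 also: 0% = DAX-1 cells with DMSO and 100% = cells lacking DAX-1 with DMSO; higher inhibition means more luminescence from relief of DAX-1 repression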
hcDAF-12 act: H. contortus DAF-12 nuclear receptor activators, primary screen, cell-based, luminescence, HEK293, lit1-tk-luc reporter. HEK293 hcDAF-12 lit1-tk-luc reporter; 0% DMSO, 100% Δ7-dafachronic acid. activation, % at 6.8 µM. hit rate 1.4% among 370,000. AID 652067, 2013;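 active = activation above the mean of all tested compounds plus 3 SD, cut at about 5.5% in these data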;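 also: 100% = response to 3 µM Δ7-dafachronic acid high control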
ssDAF-12 act: S. stercoralis DAF-12 nuclear receptor activators, primary screen, cell-based, luminescence, HEK293, GRIP1 co-expression, lit1-tk-luc; Nuclear hormone receptor DAF-12 (Strongyloides stercoralis); HEK293 ssDAF-12/GRIP1 lit1-tk-luc reporter; % of 3 µM dafachronic acid response; activation, % at 6.8 µM; hit rate 1% among 370,000; AID 652126, 2013;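 active = activation above the mean over all tested compounds plus 3 SD, cut at about 0.9% in these data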;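 also: 0% = DMSO-only wells and 100% = 3 µM delta7-dafachronic acid wells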
DAX1 inh-2: DAX1 (NR0B1) inhibitors, primary screen, cell-based, HEK293, Gal4-DAX1, luciferase luminescence | Nuclear receptor subfamily 0 group B member 1 (Homo sapiens), P51843 | HEK293 Gal4-DAX1 luciferase reporter | inhibition, % at 6.75 µM | hit rate 0.99% among 340,000 | AID 504766, 2011;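 active = inhibition above the mean over all tested compounds plus 3 SD, cut at about 4.2% in these data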;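 also: 0% = DAX1-transfected cells with DMSO and 100% = empty-vector control cells with DMSO; inhibition shows as a rise in luminescence from relieved DAX1 repression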
Target sequence (P51843 207-470 limits assumed): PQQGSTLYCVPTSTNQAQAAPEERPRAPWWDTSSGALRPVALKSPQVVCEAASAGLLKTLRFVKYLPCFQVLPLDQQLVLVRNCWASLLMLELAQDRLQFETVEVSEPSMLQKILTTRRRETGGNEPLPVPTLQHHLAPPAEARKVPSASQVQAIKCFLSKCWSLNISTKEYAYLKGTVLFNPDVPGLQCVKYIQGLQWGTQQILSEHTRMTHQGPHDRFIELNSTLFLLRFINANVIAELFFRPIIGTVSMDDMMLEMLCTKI
* hit, by the source's call; . = no result shown.

SMILES	hgDAF12 agonist	DAX1 inh-1	hcDAF-12 act	ssDAF-12 act	DAX1 inh-2
CN(Cc1cccc(Cl)c1Cl)C(=O)CCNC(=O)c1ccco1	-1	4.1*	3	0	-1
N#CCC(=O)N1CCN(C=O)CC1	-1	-1	-2	-2	4.7*
O=C(O)c1cccc(NC(=O)c2cccc(S(=O)(=O)N3CCc4ccccc43)c2)c1	-2	-1	-2	-1	4.6*
Cc1ccc(S(=O)(=O)CC(=O)N(CCCN2CCOCC2)c2nc3c(F)cccc3s2)cc1	4	4.1*	0	0	2
CCn1nnnc1SCC(=O)Nc1ccc(OC)cc1	1	0	2	0	3
COc1cccc(C(=O)NCCn2ccc3ccccc32)c1	12*	4	5	-1	2
CCCCCOc1ccc(C2C(C(=O)c3ccc(C)o3)=C(O)C(=O)N2c2cc(C)on2)cc1 (stereo not drawn)	0	-1	-1	-1	1
Nc1ccc(Cl)c(-c2nc3ncccc3o2)c1	3	0	-2	-1	0
Cc1sc(NC(=O)c2ccco2)c(C(Nc2ccccn2)c2ccccc2)c1C (stereo not drawn)	11*	0	2	-1	0
CC1=N/C(=C\c2ccc(OC(C)C)cc2)C(=O)N1c1ccc(C(=O)O)cc1	2	0	-3	1.9*	-1
CCC1CCCCN1C(=O)CSc1nnc(-c2ccco2)o1 (stereo not drawn)	7	2	4	1.0*	2
OCCc1c[nH]c2ccccc12	-2	0	1	-2	4.5*
Cc1ccc(S(=O)(=O)Nc2ccncc2)c(C)c1N(C)S(=O)(=O)c1ccc(F)cc1	-1	0	5.7*	-1	1
COc1ccccc1C=NN=Cc1ccccc1OC	1	-1	2	1.1*	0
COc1cccc(-c2nc(CS(=O)(=O)CC(=O)Nc3ccc(C(C)=O)cc3)c(C)o2)c1	-2	0	-3	-1	0
COc1cc(-c2coc3c(C(=O)Nc4ccc(C(C)C)cc4)cccc23)ccc1O	6	4.0*	5.6*	0.9*	.
CCCn1c(=O)c(C(=O)Nc2cccc(C)c2)c(O)c2ccccc21	1	0	1	0	-1
Cc1cc2ccccn2c1C(=O)c1ccc(Cl)cc1	2	-1	-2	-1	-1
Cc1occc1C(=O)N/N=C/c1c[nH]c2ccccc12	.	.	.	.	4
COc1ccc(NC(=O)c2cc3ccccc3cc2OC)cc1OC	0	-1	0	-1	1
COc1ccc2ccccc2c1/C=N/n1cnnc1	5	0	6.5*	0	0
c1ccc2oc(C3=NNC(=NC4CC4)SC3)cc2c1	7	1	6.8*	0	2
CC(C)(C)C(=O)Nc1cc(S(=O)(=O)Nc2ccc(Cl)cc2)ccc1O	-3	0	-2	-1	4.3*
CC[C@]12CCCN3CCc4c(n(c5ccccc45)[C@@](O)(C(=O)OC)C1)[C@@H]32	2	1	-1	-1	5.0*
C[C@H](NC(=O)c1ncn2c1C(=O)N(C)CC2)C(=O)OC(C)(C)C	4	-1	-1	-1	1
Cc1cc(N/C=C(\C#N)S(=O)(=O)c2ccc(Cl)cc2)nc(C)n1	2	0	0	-1	4.2*
O=C(Nc1ccc(N2CCCC2=O)cc1)c1cccc(F)c1	11*	1	0	-1	1
CC1CCCC(NC(=O)CNC(=O)c2cccs2)C1C (stereo not drawn)	1	1	0	-1	5.2*
N#Cc1cccc(OC[C@@H](O)CN2CCC(C(O)(c3ccccc3)c3ccccc3)CC2)c1	1	1	-2	-1	.
CCN(CC)S(=O)(=O)c1cccc(C(=O)NC(C)C(c2cccs2)N2CCCC2)c1 (stereo not drawn)	1	-1	-1	-2	0
